Screening data (PubChem)
MITF TRPM1 inh: MITF TRPM1 promoter inhibition in SK-MEL-5 cells | 330,000 compounds, 0.83% hits | SK-MEL-5 TRPM1 promoter luciferase, 24 h | inhibition, % at 12.5 µM | AID 488899;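 active = mean inhibition across replicates of 60% or more, whatever share of single replicates reaches that level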
HIF-2a inh: HIF-2a inhibition. 360,000 compounds, 0.72% hits. inhibition, % at 18.8 µM. 786-0 RCC cells HIF-2a reporter, luciferase luminescence, overnight;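 active = inhibition of the luminescence signal of 40% or more relative to plate controls, in a single-dose primary screen at 18.75 µM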
CF NFkB inh: cystic fibrosis NF-kB activation inhibition; AID 588850; 360,000 compounds, 0.86% hits; KKLEB NF-kB-GFP reporter, PAF-induced, GFP fluorescence overnight; inhibition, % at 5 µM;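 active = at least 50% inhibition at 5 µM, scaled per plate between neutral and stimulator controls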;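 note: PAF is a Pseudomonas aeruginosa culture filtrate used as stimulus; plate controls were PAF-stimulated DMSO wells for no effect and unstimulated DMSO wells for full effect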
ABHD5-PLIN5 inh: ABHD5-PLIN5 protein interaction inhibition; inhibition, % at 4 µM; AID 602281; Split G. princeps luciferase complementation, luminescence, 4 h; 360,000 compounds, 0.78% hits; Q00G26+Q8WTS1;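 active = inhibition above the mean inhibition across every tested compound plus 3 SD, cut at about 22% in these data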;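 note: 0% = DMSO only wells and the 100% control is not disclosed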
Peg3 prom inh: reduces Peg3 promoter-driven luciferase expression in HeLa; HeLa PEG-Prom luciferase reporter, luminescence, overnight; inhibition, % at 20 µM; 360,000 compounds, 1.7% hits;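 active = inhibition of at least 50% at 20 µM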
KKLEB tox: reduces viability of KKLEB cystic fibrosis airway cells. KKLEB CF airway cells viability, ATPlite luminescence, overnight; hits give low values; cells stimulated with P. aeruginosa culture filtrate. activity change (cytotoxicity), % at 5 µM. 360,000 compounds, 0.36% hits. AID 602141;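 active = corrected activity change at or below -50% at 5 µM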
Mdm2-MdmX confirm: confirmation of inhibitors of human Mdm2/MdmX interaction, set 2; shares compounds with HIF-2a inh; SaOS-2 split-luciferase Mdm2/MdmX complementation, luminescence; inhibition, % at 8 µM; 740 compounds, 99% hits; AID 504601;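 active = mean inhibition of the luminescence signal across two replicates at or above 26 percent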
Target sequence (O15151 whole entry, looked up): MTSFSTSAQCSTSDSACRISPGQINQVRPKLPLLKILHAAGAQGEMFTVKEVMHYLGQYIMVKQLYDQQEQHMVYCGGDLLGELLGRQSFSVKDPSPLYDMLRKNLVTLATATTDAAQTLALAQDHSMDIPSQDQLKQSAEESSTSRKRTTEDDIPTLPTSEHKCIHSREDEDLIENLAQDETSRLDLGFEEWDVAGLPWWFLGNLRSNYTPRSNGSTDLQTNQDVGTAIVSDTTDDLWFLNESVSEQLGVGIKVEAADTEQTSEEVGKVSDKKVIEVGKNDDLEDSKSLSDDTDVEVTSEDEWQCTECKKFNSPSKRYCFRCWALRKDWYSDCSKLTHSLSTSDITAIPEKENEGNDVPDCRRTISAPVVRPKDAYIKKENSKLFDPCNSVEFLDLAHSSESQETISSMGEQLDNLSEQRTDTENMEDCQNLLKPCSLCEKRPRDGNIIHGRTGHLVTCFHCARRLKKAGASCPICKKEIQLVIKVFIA
Target sequence (Q00987 whole entry, looked up): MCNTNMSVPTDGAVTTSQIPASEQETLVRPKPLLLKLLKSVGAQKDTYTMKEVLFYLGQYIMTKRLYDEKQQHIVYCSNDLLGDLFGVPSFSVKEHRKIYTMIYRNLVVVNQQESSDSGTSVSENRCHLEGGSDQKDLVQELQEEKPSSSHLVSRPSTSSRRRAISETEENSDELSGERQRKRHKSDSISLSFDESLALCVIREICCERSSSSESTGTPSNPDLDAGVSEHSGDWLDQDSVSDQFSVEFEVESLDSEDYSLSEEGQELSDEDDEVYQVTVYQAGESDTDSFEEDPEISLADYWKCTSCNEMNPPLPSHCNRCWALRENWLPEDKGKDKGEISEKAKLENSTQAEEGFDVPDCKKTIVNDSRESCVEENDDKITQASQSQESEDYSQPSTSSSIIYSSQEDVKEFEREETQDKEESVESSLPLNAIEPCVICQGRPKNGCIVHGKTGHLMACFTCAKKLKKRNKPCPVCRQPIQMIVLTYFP
HIF-2a conf: confirmation of HIF-2a inhibitors. shares compounds with HIF-2a inh. 786-0 RCC cells, HIF-2a luciferase reporter luminescence, overnight. inhibition, % at 18.8 µM. 1,800 compounds, 56% hits;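 active = mean inhibition across four replicates of at least 40 percent at the single tested concentration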
HIF-1a counter: HIF-1a inhibition counter-screen for HIF-2a hits; inhibition, % at 18.8 µM; 1,800 compounds, 72% hits; shares compounds with HIF-2a inh; MiaPaCa-2 HIF-1a luciferase reporter, desferoxamine, overnight;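 active = mean inhibition of the reporter signal across four replicates at the single tested dose of 50% or more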
Starred values were filed as active, the others as inactive; / = not tested or not shown. In the library only some 3.1% were active in any assay of this set; here they are far more common.

SMILES	MITF TRPM1 inh	HIF-2a inh	CF NFkB inh	ABHD5-PLIN5 inh	Peg3 prom inh	KKLEB tox	HIF-2a conf	HIF-1a counter	others
CCCn1c(=N)n(CC(O)COc2ccc(C)cc2)c2ccccc21 (stereo not given)	-8.5	0.2	14.5	-4.7	2.4	-24.0	/	/
CC(C)(C)c1ccc(Cn2nnc3c(=O)[nH]c(C4CCCN(C(=O)c5cccs5)C4)nc32)cc1 (stereo not given)	-16.6	42.5*	-1.8	3.2	39.1	5.0	13.9	84.1*
Cc1ccccc1CN1[C@@H](Cc2ccccc2)COCCS1(=O)=O	-7.3	15.6	20.4	-1.4	-1.2	-11.1	/	/
CCCCC(CC)COP(=O)(OCC(CC)CCCC)OCC(CC)CCCC (stereo not given)	-10.5	14.9	16.9	4.9	-6.5	-9.1	/	/
COc1ccc(Cl)cc1C(=O)NNC(=S)NC(=O)c1ccc(F)c(F)c1	32.5	24.9	17.6	-0.4	23.4	2.6	/	/
CC(C)C(C)(C#N)NC(=O)CN1C(=O)NC2(CCCc3ccccc32)C1=O (stereo not given)	5.6	18.6	14.8	-1.3	11.1	-10.9	/	/
CC(C)N1CCc2c(sc(NC(=O)c3ccc([N+](=O)[O-])o3)c2C(N)=O)C1	94.0*	90.3*	78.8*	3.1	104.1*	9.0	79.1*	103.4*
Cc1ccc(-c2nc3ncccc3o2)cc1NC(=O)CC(C)C	3.4	4.6	-12.0	-2.8	2.4	6.4	/	/
CCOC(=O)c1ccc(Nc2nc(N)c3cc(OC)c(OC)cc3n2)cc1	22.9	-44.1	-37.4	2.2	47.4	-12.9	/	/	Mdm2-MdmX confirm=61.2*
Cc1ccc(C(=O)c2c(NC(=O)CSc3nnc(N)s3)sc3c2CCCC3)cc1	15.1	61.0*	-6.7	4.5	12.3	8.3	2.4	63.1*
CCOc1cc(CNCCc2ccc(S(N)(=O)=O)cc2)ccc1OCc1ccc(Cl)cc1	91.9*	85.5*	-6.7	27.9*	107.6*	-44.6	3.3	102.4*
CCCn1c(=N)n(CC(=O)OCC)c2ccccc21	-5.9	-1.1	4.8	0.2	-2.7	-11.6	/	/
Oc1ccc(Nc2nc(N3CCCC3)c3ccccc3n2)cc1	27.6	45.7*	-65.3	14.5	99.5*	-3.5	34.7	104.3*
CCOC(=O)c1sc2nc(CC(=O)OC)nc(NCc3ccco3)c2c1C	-16.3	-1.0	-3.1	12.9	-12.1	3.1	/	/
NC(c1csc(Nc2nncc3ccccc23)n1)C1CCCCC1 (stereo not given)	/	68.3*	7.6	9.0	113.0*	-21.2	-6.1	106.5*
COc1ccccc1CNC(=O)c1ccc(NC2=NC3CS(=O)(=O)CC3S2)cc1 (stereo not given)	-12.8	9.2	-5.7	4.4	29.1	11.1	/	/
Cc1c(C(=O)NC(C(C)C)C(C)C)cccc1[N+](=O)[O-]	6.1	20.8	-5.5	1.7	-28.3	-4.3	/	/
Cc1ccc(S(=O)(=O)N2CCOCC2)cc1NC(=O)c1cc(-c2ccccn2)nc2ccccc12	21.2	95.2*	2.1	-5.9	90.4*	8.6	13.9	50.0
COc1ccc(C2c3ccc(O)cc3Oc3ncn(Cc4ccccc4)c(=N)c32)cc1OC (stereo not given)	34.4	58.5*	7.7	5.7	22.1	-0.2	9.0	50.9*
O=C(COC(=O)CCCOc1ccc(Cl)cc1Cl)NCc1ccc(F)cc1	4.3	52.3*	4.3	-2.8	7.0	0.5	46.1*	40.5
Cn1nnnc1Sc1ncnc2scc(-c3cccc(C(F)(F)F)c3)c12	74.5*	83.8*	71.0*	1.1	94.7*	-51.9*	91.2*	99.1*	Mdm2-MdmX confirm=103.0*
CCCCCN(C(=O)CCC(=O)OCC(=O)N1CCC(C)CC1)c1c(N)n(CCCC)c(=O)[nH]c1=O	7.3	13.3	5.7	-4.1	4.8	-3.0	/	/
COc1ccc2cc(CCNC(=O)c3ccc4c(c3)OCO4)c(=O)[nH]c2c1	24.6	38.2*	-24.1	3.1	11.1	-9.7	-11.7	3.1
Cn1nnnc1Sc1ncnc2scc(-c3cccs3)c12	88.3*	/	/	/	/	/	/	/	Mdm2-MdmX confirm=102.7*
COc1ccc(Nc2cc(C)nc3ccc(OC)cc23)cc1	4.4	41.8*	-58.0	7.4	8.4	1.7	17.0	56.8*
SMILES	MITF TRPM1 inh	HIF-2a inh	CF NFkB inh	ABHD5-PLIN5 inh	Peg3 prom inh	KKLEB tox	HIF-2a conf	HIF-1a counter	others
O=C(CCCCCn1c(=S)[nH]c2ccc(Br)cc2c1=O)NCC1CCCO1 (stereo not given)	-1.2	17.6	-7.6	-2.3	18.5	6.1	/	/
CC(C)c1ccc(/C=C/C(=O)NC(=S)NN2CCOCC2)cc1	-0.6	40.8*	-23.5	1.4	-68.1	15.2	-14.5	-13.6
O=C1C=CCCC1	3.4	2.9	-3.5	3.2	5.8	7.5	/	/
CC(/C=N/NC(=O)COc1ccccc1C)=N\NC(=O)COc1ccccc1C	-4.0	10.4	0.8	-0.5	11.7	2.7	/	/
O=C1C=CC(=C(c2ccc(O)cc2)c2ccc(O)cc2)C=C1	83.5*	85.0*	31.9	78.1*	85.2*	4.7	81.3*	107.2*
CCc1nc2sc3c(c2c(=O)n1CCO)CCC3	9.3	4.1	9.8	-2.0	11.5	5.6	/	/
O=C(OCn1ncc(Cl)c(Cl)c1=O)c1cccc(C(F)(F)F)c1	93.6*	93.3*	77.9*	4.0	103.9*	-38.4	96.6*	105.2*	Mdm2-MdmX confirm=103.2*
NC(CSS(=O)(=O)O)=NCCC12CC3CC(CC(O)(C3)C1)C2	-46.8	-18.4	1.1	-30.5	-35.7	3.1	/	/
CC(C)(C)C1C/C(=C/c2ccccn2)C(=O)/C(=C/c2ccccn2)C1 (stereo not given)	101.7*	95.8*	88.7*	71.8*	102.3*	-52.9*	/	/	Mdm2-MdmX confirm=103.0*
CC(=O)Nc1sc2c(c1-c1nc3ccccc3s1)CN(C(C)C)CC2	64.2*	8.6	-83.0	-1.4	98.3*	-44.3	/	/	Mdm2-MdmX confirm=102.7*
Cc1ccc([N+](=O)[O-])cc1S(=O)(=O)Nc1ccc(N2CCOCC2)cc1	-6.8	-23.5	1.2	-0.2	-25.5	0.2	/	/
CC12CCC(C)(c3nc4ccccc4nc31)C2(C)C	-3.8	6.6	-20.5	-2.8	-9.6	4.4	/	/
